Values without a mark were called inactive. Calls of active or inactive are those of the source. Calls follow the shape of the dose curve; as a rule, active = well fitted curve in the direction sought with a large enough effect in the repeat runs; inconclusive = weak or mixed curves; inactive = flat fitted curve, though single readings scatter.
% is scaled to controls: 0 for no effect and ±100 for the full control effect.

The assay is described as follows: qHTS assay to test for compound auto fluorescence at 460 nm (blue) in HEK293 cells (AID 720678). As to conditions: blue autofluorescence 405/460 nm; series mostly up to 91.3 µM; fluorescence, % of triamterene: at the top concentration. The source says: National Center for Advancing Translational Sciences [NCATS]
NIH Chemical Genomics Center [NCGC]
U.S. Environmental Protection Agency [EPA]
National Institutes of Environmental Health Sciences [NIEHS]
National Toxicology Program [NTP]
U.S. Food and Drug Administration [FDA]
Compound auto fluorescence often interferes with screening of the compound library against various biological targets and signaling pathways. Some of these compounds may have fluorophoric properties. Such properties may interfere with the assay outputs resulting in false positives and/or negatives. To decrease such complications and ensure the compound activities are relevant in terms of biological response, the Tox21 10K compound library was screened for auto fluorescence.
From the fluorophores used as reporter signals in our screening assays, the auto fluorescence equivalencies of compounds against three fluorophores have been evaluated: Triamterene, Fluorescein and Rose Bengal sodium for blue, green and red fluorescence, respectively. The fluorescence intensities were measured using Excitation/Emission wavelengths at 405/460nm, 485/535nm and 540/590nm for blue, green and red labels, respectively. This assay includes the blue fluorescence data.
Tox21 Assay Protocol Summary:
2,000 HEK293 cells in 5 uL of culture medium containing 10% dialyzed FBS per well were dispensed into black wall/clear bottom 1536-well plates using a Multidrop Combi Dispenser (Thermo Scientific). The assay plates were incubated for 4-5 hr at 37C to allow cell attachment to the well bottom, followed by the transfer of 23 nL compound or DMSO vehicle by a pintool work station (Kalypsys, San Diego, CA). After the assay plates were incubated overnight at 37C and 5% CO2, fluorescence intensities in the assay plates were measured by an Envision (PerkinElmer, Shelton, CT) plate reader using three labels for measuring blue, green and red fluorescence at […] 460, 535 and 590nm respectively.
As for `CCCCC(CC)COC(=O)c1c(Br)c(Br)c(Br)c(Br)c1C(=O)OCC(CC)CCCC` (stereo not given), the “fluorescence, % of triamterene” value was 1.11%.
The same measure, in the same setting: the result for `Clc1ccc2ccccc2c1` reads -0.0062% [at 95.7 µM].
The same measure, in the same setting: the result for `COC1CC(=C(c2cccs2)c2cccs2)C[N+](C)(C)C1` (stereo not given) reads -0.0039% [at 46 µM].
On the same count and under the same terms, the figure for `O=C(N[C@H]1CN2CCC1CC2)c1ccc2c(c1)OCCO2` is 0.0611%.
As for `Cc1nc2ccccc2c(=O)n1-c1ccccc1Cl`, the “fluorescence, % of triamterene” value was -0.0203%.
Same read-out and setting: the result for `CC(C)OC(=O)Cc1ccccc1` reads -0.205%.
In the case of `FC(F)OC(F)(F)C(F)Cl` (stereo not given), the result was inactive.
`O=C(NC(=O)c1cc(F)c(F)cc1Cl)Nc1cc(F)ccc1N1CCC(C(=O)O)CC1`: the “fluorescence, % of triamterene” value is 0.0105% [at 46 µM].
For `CCCCCCCCCCCC[N+](C)(C)CCOc1ccccc1`, the outcome was inactive.
Consider `CC(C)(C)OOC(C)(C)CCC(C)(C)OOC(C)(C)C`, for which the “fluorescence, % of triamterene” value is -0.248%.
Still for that read-out and setting: the result for `CCC1CCC(=O)O1` (stereo not given) reads 0.102% [at 95.7 µM].
With `CCCCCCCCP(=O)(O)O`, the “fluorescence, % of triamterene” value is 0.352%.
Turning to `CC(C)c1ccc(OP(=O)(Oc2ccc(C(C)C)cc2)Oc2ccc(C(C)C)cc2)cc1`, the compound was called inactive.
Turning to `CCCCOC(=O)CCC(=O)OCCCC`, the “fluorescence, % of triamterene” value is -0.102%.
Still for that read-out and setting: the figure for `CN1C(=O)CN=C(c2ccccc2)c2cc([N+](=O)[O-])ccc21` is -0.472% [at 46 µM].
Still for that read-out and setting: the result for `CN(C)N` reads 0.0487%; that for `CCCC[P+](CC)(CCCC)CCCC` (tested in a mixture with another compound), -0.0262%.
Still for that read-out and setting: the figure for `Cc1ccc2c(C)cccc2c1` is -0.18%; for `CCCC1CCCCN1` (stereo not given) it is 0.131% [at 46 µM]; for `C=CCc1ccccc1O` it is 0.165%.
Take `CCc1cnc(C2=NC(C)(C(C)C)C(=O)N2)c(C(=O)O)c1` (stereo not given): the call was inactive.
On to `CC[N+]1(CCOC(=O)C(O)(c2ccccc2)c2ccccc2)CCCCC1`, for which the “fluorescence, % of triamterene” value was -0.047% [at 46 µM].
`CN(C)C(=O)Nc1cccc(OC(=O)NC(C)(C)C)c1`: the “fluorescence, % of triamterene” value was -0.0199%.
`Nc1cccc2ccccc12`: the result was inactive.
Still for that read-out and setting: the result for `CCCN(CCC)c1c([N+](=O)[O-])cc(C(C)C)cc1[N+](=O)[O-]` reads “inactive”.
With `C=CCSSCC=C`, the “fluorescence, % of triamterene” value was 0.177%.
The same measure, in the same setting: the figure for `O=C(O)c1cc(Cl)ccc1Cl` is 0.0082%; for `O=S(=O)(Cl)Cl` it is -0.113%; for `CC(C)(C#N)C(C)(C)C#N` it is -0.0689% [at 95.7 µM].
`SCc1ccccc1`: the “fluorescence, % of triamterene” value was 0.0452% [at 95.7 µM].
Consider `Cc1nnc(-c2ccccc2)c(=O)n1N`, for which the “fluorescence, % of triamterene” value is 0.165%.
Take `NP(N)(=O)NC(=O)c1ccc(F)cc1`: the “fluorescence, % of triamterene” value was 0.0784% [at 46 µM].
Consider `CCOC(=O)NC(O)C(Cl)(Cl)Cl` (stereo not given), for which the “fluorescence, % of triamterene” value was 0.0531% [at 46 µM].
Turning to `Clc1ccc(Cl)c(Cl)c1`, the call was inactive.
Same read-out and setting: the entry for `O=C1c2ccccc2C(=O)N1SC(Cl)(Cl)Cl` is “inactive”; for `OCC1CO1` (stereo not given) it is “inactive”.
For `CCC(C)Cl` (stereo not given), the “fluorescence, % of triamterene” value was 0.0395%.
On the same count and under the same terms, the result for `O=C(N/N=C/c1ccc([N+](=O)[O-])o1)c1cc([N+](=O)[O-])cc([N+](=O)[O-])c1O` reads -0.63% [at 46 µM]; that for `C[N+](C)(C)CC1CO1` (stereo not given), -0.0304%.
`Nc1c(Br)cc(Br)c2c1C(=O)c1ccccc1C2=O`: the fluorescence, % of triamterene was -0.127% [at 18.6 µM].

For the origin of these results see PubChem BioAssay (Tox21).
